Where a name gives a salt, the structure may show the parent alone. ± gives the standard deviation of the averaged measurements. Over roughly 2,000 compounds, “relative cell viability vs DMSO, compound + 0.2 uM CuET” has its median near 1; the lowest 2% begin near 0.25. Only a selection was taken, and the lowest values are over-represented in it overall.
The molecules below were run on TE10 (assay: relative cell viability vs DMSO, compound + 0.2 uM CuET (fraction); TE10 is an esophageal squamous carcinoma line; higher = less cytotoxic). Conditions: 2 µM; co-treatment: CuET (bis(diethyldithiocarbamate)copper) 0.2 uM; 48 h.
Method: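 TE10 ESCC cells (1,000/well, 384-well plates) were treated with Selleck bioactive library compounds at 2 uM combined with 0.2 uM CuET (copper diethyldithiocarbamate) for 48 h. Viability was read by CellTiter-Glo and expressed relative to DMSO wells. Two technical replicates (A, B).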

Row | Compound | relative cell viability
1 | Cc1c(C(=O)NN2CCCCC2)nn(-c2ccc(Cl)cc2Cl)c1-c1ccc(Cl)cc1 [Rimonabant] | 0.716 ± 0.15
2 | NC1=N[C@@]2(c3cc(NC(=O)c4ccc(F)cn4)ccc3F)COC[C@H]2CS1 | 0.948 ± 0.07
3 | O=C(O)C(Cc1ccccc1[N+](=O)[O-])=NNc1nc(-c2ccc(Cl)c(Cl)c2)cs1 | 1.04 ± 0.16
4 | O=C(/C=C/n1cnc(-c2cc(C(F)(F)F)cc(C(F)(F)F)c2)n1)N1CC(F)(F)C1 | 0.355 ± 0.025
5 | O=C(/C=C\n1cnc(-c2cc(C(F)(F)F)cc(C(F)(F)F)c2)n1)NNc1cnccn1 | 0.29 ± 0.015
6 | COc1cc(-c2ncn(/C=C\C(=O)OC(C)C)n2)cc(C(F)(F)F)c1 | 0.25 ± 0.0078
7 | C=CS(=O)(=O)NC1CCN(C(=O)CNc2cc(I)c(Cl)cc2OC)CC1 [K-Ras(G12C) inhibitor 9] | 0.699 ± 0.08
8 | O=C(NOCC1CC1)c1ccc(F)c(F)c1Nc1ccc(I)cc1Cl | 0.64 ± 0.17
9 | Cc1cccc(-c2[nH]ncc2-c2ccc3ncccc3n2)n1 | 1.04 ± 0.0027
10 | CC(C)(C)OC(=O)Nc1ccc(-c2cc(C(=O)NCCCCCCC(=O)NO)no2)cc1 | 0.244 ± 0.003
11 | O=C(CCCCCCNC(=O)c1cnc(N(c2ccccc2)c2ccccc2)nc1)NO [Rocilinostat (ACY-1215)] | 0.8907 ± 0.0072
12 | CN(C)c1ccc(C(=O)NCCCCCCC(=O)NO)cc1 | 0.322 ± 0.042
13 | C[C@@H]1COC(Nc2ccc3ncnc(Nc4ccc(OCc5nccs5)c(Cl)c4)c3c2)=N1 [Varlitinib] | 1.04 ± 0.086
14 | S=C=Nc1cccc(NC(=S)NCCCCNC(=S)Nc2cccc(N=C=S)c2)c1 | 1.2 ± 0.15
15 | C=CCn1c(=O)c2cnc(Nc3ccc(N4CCN(C)CC4)cc3)nc2n1-c1cccc(C(C)(C)O)n1 | 0.559 ± 0.038
16 | C=CC(=O)Nc1cccc(Sc2nc(Nc3ccc(N4CCN(C)CC4)cc3)ncc2Cl)c1 | 0.846 ± 0.02
17 | CCn1c(=O)c(-c2ccc(-c3cncs3)cc2Cl)cc2cnc(Nc3ccc(N4CCN(C)CC4)cc3)nc21 | 0.183 ± 0.025
18 | COc1cc2ncnc(Oc3cccc(NC(=O)Nc4cc(C(C)(C)C(F)(F)F)on4)c3)c2cc1OC | 1.1 ± 0.061
19 | COc1cc(OC)c(NC(=O)Nc2cc(C)on2)cc1Cl | 1.1 ± 0.05
20 | CCN1C(=CC(C)=O)Sc2ccc(OC)cc21 | 1.11 ± 0.11
21 | CC(CCC(=O)NCCS(=O)(=O)O)C1CCC2C3C(O)CC4CC(O)CCC4(C)C3CCC12C (stereo not given) [Sodium Tauroursodeoxycholate (TUDC)] | 1.24 ± 0.12
22 | O=C1C(Cl)=C(N2CCOCC2)C(=O)N1c1ccc(Cl)c(Cl)c1 | 1.17 ± 0.026
23 | COc1cc(/C=C/C(=O)O)ccc1O [Ferulic Acid] | 1.21 ± 0.12

Row | Compound | relative cell viability
24 | COc1ccc(/C=C/C(=O)C2(C(=O)/C=C/c3ccc(OC)c(OC)c3)CCCCC2)cc1OC | 0.238 ± 0.01
25 | COc1cc(/C=C/C(=O)CC(=O)/C=C/c2ccc(O)c(OC)c2)ccc1O [Curcumin] | 0.656 ± 0.023
26 | O=C1c2c(O)cccc2C([C@@H]2O[C@H](CO)[C@@H](O)[C@H](O)[C@H]2O)c2cc(CO)cc(O)c21 (stereo not given in full) [Aloin] | 1.1 ± 0.12
27 | N#Cc1ccc(COC[C@H]2O[C@@H](n3c(NCc4ccc(Cl)c(Cl)c4)nc4c(N)ncnc43)[C@H](O)[C@@H]2O)cc1 | 0.939 ± 0.0025
28 | CCOc1ccccc1OC(c1ccccc1)C1CNCCO1 (stereo not given) [Reboxetine mesylate] | 1.2 ± 0.37
29 | c1ccc(Cn2c(-c3ccc(OCC(C4CCNCC4)n4c(-c5ccccc5)nc5ccccc54)cc3)nc3ccccc32)cc1 (stereo not given) [Deltarasin] | 0.9797 ± 0.0069
30 | CC1(C)C=C(CN2C/C(=C\c3ccc(F)cc3)C(=O)/C(=C/c3ccc(F)cc3)C2)C(C)(C)N1O | 0.216 ± 0.0066
31 | CC(C)(C)Cn1c(N)nc2ccc(-c3[nH]c(C(C)(C)C)nc3-c3ccc(F)cc3)nc21 | 1.34 ± 0.083
32 | CCOC(=O)C1=C(C)NC(C)=C(C(=O)OCC)C1c1ccccc1/C=C/C(=O)OC(C)(C)C [Lacidipine] | 0.785 ± 0.011
33 | COc1ccc(COc2ccc(Cc3cnc(N)nc3N)cc2OC)cc1 | 1.024 ± 0.0044
34 | Cn1c(=O)cc(N2CCC[C@@H](N)C2)n(Cc2cc(F)ccc2C#N)c1=O [Trelagliptin] | 1.17 ± 0.22
35 | CC(C=CC(=O)NO)=CC(C)C(=O)c1ccc(N(C)C)cc1 (stereo not given) [Trichostatin A (TSA)] | 0.177 ± 0.0076
36 | CN(C(Cc1ccc(OS(=O)(=O)c2cccc3cnccc23)cc1)C(=O)N1CCN(c2ccccc2)CC1)S(=O)(=O)c1cccc2cnccc12 (stereo not given) | 0.992 ± 0.046
37 | CC(NC(=O)C(O)c1cc(F)cc(F)c1)C(=O)NC1C(=O)N(C)c2ccccc2-c2ccccc21 (stereo not given) | 1.07 ± 0.058
38 | CC(C)OC(=O)C1=CN(C(=O)c2ccc(F)c(F)c2)CC(C)(C)c2c1[nH]c1ccccc21 | 1.13 ± 0.041
39 | NNC(=O)c1ccncc1 [Isoniazid] | 1.1 ± 0.14
40 | O=C(/C=C/c1ccc2ccccc2n1)c1ccncc1 | 0.186 ± 0.037
41 | O=C(NNc1ccccc1)c1ccncc1 | 1.06 ± 0.18
42 | Cn1c(=O)cc(N2CCC[C@@H](N)C2)n(Cc2ccccc2C#N)c1=O [Alogliptin] | 1.1 ± 0.21
43 | NCc1c[nH]c(=S)n1[C@@H]1CCc2c(F)cc(F)cc2C1 [(R)-Nepicastat HCl] | 1.121 ± 0.0038
44 | CN(C)CCSSCCNC(=O)C1CCN(C(=O)CSc2ccc(Cl)cc2)CC1 | 1.05 ± 0.11
45 | Cc1cc(N2CCOCC2)cc2[nH]c(-c3c(NCC(O)c4cccc(Cl)c4)cc[nH]c3=O)nc12 (stereo not given) | 0.799 ± 0.15

From the supplement of paper PMC10670038
